The whole screen tested about 12,000 compounds, of which about 45 (0.4%) were called active. No stated cut-off is given here; in the data, active means inhibition mostly above about 83% (no sharp cut-off); inactive means mostly below about 52%. Shown is part of a subset that was picked to be rich in actives.
Columns and labels:
[1] = BmaI1 acyl-homoserine lactone synthase inhibition – biochemical, fluorescence intensity, with counterscreen (AID 720554); conditions: BmaI1 enzyme assay, measured here: counterscreen fluorescence % control, concentration not given here
[2] = test system: acyl-homoserine lactone synthase BmaI1 (Burkholderia mallei ATCC 23344); assay: as above; conditions: BmaI1 enzyme assay, stronger effect = higher value, concentration not given here

SMILES	inhibition [1]	inhibition [2]
CCOC(=O)C(Sc1n[nH]c(N)n1)c1ccccc1 (stereo not given)	13.5%	15.5% (inactive)
O=S(=O)(c1ccc(N=C=S)cc1)N1CCOCC1	-3%	13% (inactive)
O=C1NC(C(=O)O)Cc2ccccc21 (stereo not given)	9%	15% (inactive)
COc1ccc(NC(=O)COC(=O)C23CCC(=O)N2c2ccccc2S3)cc1 (stereo not given)	5%	-0.5% (inactive)
S=C(c1ccc(-c2ccccc2)o1)N1CCN(c2ccccc2)CC1	13.5%	97.5% (active)
COc1ccc(Br)cc1CN(C)CN1C(=O)C2CC=CCC2C1=O (stereo not given)	10.5%	3.5% (inactive)
CCc1ccc(C2=Nn3c(nnc3-c3cccc(S(=O)(=O)N(CC)CC)c3)SC2)cc1	3%	21% (inactive)
Cc1ccc(NC(=O)Nc2ccc3c(c2)C(=O)NC3=O)cc1	14%	9% (inactive)
COc1cccc(CC(=O)Nc2cccc(OC)c2)c1	2%	8.5% (inactive)
CC(Sc1nnnn1-c1ccc(O)cc1)C(=O)c1ccccc1 (stereo not given)	2.5%	8.5% (inactive)
COc1cc2c(cc1NC(=O)C(C)Sc1nncn1C)oc1ccccc12 (stereo not given)	-6.5%	16.5% (inactive)
COc1cccc(N=C2NNC(C)=C(C(=O)N(C)C)S2)c1	13.5%	88.5% (active)
Oc1c(C(c2ccccn2)N2CCN(c3ccc(F)cc3)CC2)cc(Cl)c2cccnc12 (stereo not given)	-13.5%	0.5% (inactive)
Cc1ccc(C2=NN(C(=O)CSc3ccc4c(c3)OCCO4)C(c3ccco3)C2)cc1 (stereo not given)	0%	7.5% (inactive)
COc1ccc(COc2ncnc3ccccc23)cc1F	1%	19.5% (inactive)
O=S(=O)(c1ccc2oc(=S)n(CN3CCOCC3)c2c1)N1CCOCC1	4%	99.5% (active)
O=C(c1cc(-c2ccccc2)nn1-c1ccccc1)N(C1CC1)C1CCS(=O)(=O)C1 (stereo not given)	2%	7% (inactive)
CC(=O)NCCc1ccc(-c2csc(N)n2)cc1	41%	24% (inactive)
Cc1csc(=Nc2ccccc2F)n1/N=C/c1ccncc1	-3%	89% (active)
Cc1sc2ncnc(N)c2c1C	9.5%	89.5% (active)

SMILES	inhibition [1]	inhibition [2]
Nc1nc(N)c2nc(-c3ccccc3)c(N)nc2n1	21%	5% (inactive)
Cc1ccc2nc(N3CCCC3)nc(-c3ccccc3)c2c1	2.5%	3% (inactive)
CCN(C(=O)CSc1nnc(-c2ccccc2)c(-c2ccccc2)n1)C1CCS(=O)(=O)C1 (stereo not given)	-2.5%	6% (inactive)
Nc1nnc(-c2cccs2)c(=O)n1N	70.5%	20% (inactive)
Cc1nc(N2CCCC2)sc1C(=O)c1oc2ccccc2c1C	17%	20% (inactive)
O=S(=O)(NNC1=NCCCCC1)c1ccccc1	28.5%	63.5% (inactive)
CC1=C(C(=O)O)N2C(=O)[C@@H](NC(=O)[C@H](N)c3ccccc3)[C@H]2SC1	7.5%	-7% (inactive)
c1cc2n[nH]nc2cn1	-4%	12% (inactive)
COc1ccccc1C(=O)CSc1cccc[n+]1[O-]	10%	57% (inactive)
O=C(O)c1ccc(NNC(=S)NCC2CCCO2)cc1 (stereo not given)	-33%	-78.5% (inactive)
CN(C)C(CNC(=O)c1ccc2ncsc2c1)c1cccs1 (stereo not given)	13%	18% (inactive)
COC(=O)COc1cc(NO)ccc1N=O	4.5%	88.5% (active)
CC1(C)C(=O)Nc2ccccc2N1C(=O)CSc1ncnc2ccccc12	10.5%	18.5% (inactive)
CCN(CC)C(=S)SSC(=S)N(CC)CC	-13.5%	96% (active)
CNC(C)c1ccccc1 (stereo not given)	-4.5%	-1.5% (inactive)
NCCCOC1CCCCC1	11%	16.5% (inactive)
COc1cccc(NC(=O)/C=N/O)c1	19.5%	37.5% (inactive)
Cc1cc(C(=O)OCC(=O)c2ccc(NC(=O)CC(C)C)cc2)no1	14.5%	13.5% (inactive)
Cc1cc(C)n(-c2ccc(C(=O)OCC(=O)NCC3CCCO3)cc2)n1 (stereo not given)	9%	8% (inactive)
NNc1nc(-c2ccccc2)c2cc(Br)ccc2n1	16.5%	91% (active)

SMILES	inhibition [1]	inhibition [2]
c1ccc(NNC2=NCCCCC2)nc1	4.5%	85% (active)
CC(C)(C)Cc1nc2ccccc2[nH]1	18%	20.5% (inactive)
Cc1nnc(SC(C)C(N)=O)n1Cc1ccccc1 (stereo not given)	-2%	9.5% (inactive)
Oc1cc2c(cc1C(c1ccc(C(F)(F)F)cc1)N1CCN(c3ccccc3)CC1)OCO2 (stereo not given)	5%	5.5% (inactive)
Cc1c(CN2CC=C(c3ccccc3)CC2)c(=O)n(-c2ccccc2)n1C	-2.5%	9% (inactive)
Cc1ccccc1-n1cc[nH]c1=S	4.5%	23.5% (inactive)
CCN(C(=O)Cn1ncc(Cl)c(Cl)c1=O)C1CCS(=O)(=O)C1 (stereo not given)	6%	12% (inactive)
Oc1c(C(Nc2ccccn2)c2cccnc2)ccc2cccnc12 (stereo not given)	-15%	14% (inactive)
Cn1c(Cc2nnc3n2-c2ccccc2SC3)nc2ccccc21	-1%	28.5% (inactive)
CC(C)c1nc(C#N)c(NCc2cccnc2)o1	16.5%	31% (inactive)
CN1/C(=C\C=N\NC(N)=S)C(C)(C)c2ccccc21	29%	85% (active)
COc1cccc(Nc2nnc(SCC(=O)c3cc(C)n(C)c3C)s2)c1	9%	20% (inactive)
CCN(C(=O)C(C)Sc1nc(C)cs1)c1ccccc1 (stereo not given)	3.5%	14.5% (inactive)
CN=c1scc(-c2ccccc2)n1/N=C/c1ccsc1	-7%	6% (inactive)
Cc1cc(C(=O)Cn2cnc3sccc3c2=O)c(C)n1C1CC1	8.5%	16.5% (inactive)
Nc1ccc(S(=O)(=O)CCSS(=O)(=O)c2ccc(N)cc2)cc1	0.5%	88% (active)
CC1Sc2ccc(C(=O)Oc3ccc4c(c3)OCO4)cc2NC1=O (stereo not given)	2%	35.5% (inactive)
Cc1c(C(=O)O)sc2nc(CSc3nnc(-c4ccc(F)cc4)n3C)[nH]c(=O)c12	2.5%	3% (inactive)
N[C@@H](C(=O)N[C@@H]1C(=O)N2C(C(=O)O)=C(Cl)CS[C@H]12)c1ccccc1	4.5%	5% (inactive)
COc1ccc(C(=O)Nc2ccc(N3CCCCC3)cc2)cc1	-2%	22.5% (inactive)

Source: PubChem BioAssay AID720554 (ICCB-Longwood Screening Facility, Harvard Medical School, 2013)
